Bim-Bcl-B: inhibitors of Bim-Bcl-B interaction, human | bead-based flow cytometry, Bim peptide-Bcl-B binding | AID 951 | Q9HD36 | actives 0.073% (n = 190,000) | inhibition, % at 10 µM
Target sequence (Q9HD36 whole entry, looked up): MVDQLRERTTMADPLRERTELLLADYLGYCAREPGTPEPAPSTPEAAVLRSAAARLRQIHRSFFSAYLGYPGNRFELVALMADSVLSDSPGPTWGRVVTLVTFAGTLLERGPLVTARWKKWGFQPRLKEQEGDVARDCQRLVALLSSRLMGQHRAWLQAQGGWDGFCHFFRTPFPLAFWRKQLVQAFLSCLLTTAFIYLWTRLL
Bfl-1 Bim block: disrupts Bim binding to human Bfl-1; AID 1008; inhibition, % at 10 µM; actives 0.12% (n = 190,000); Q16548; Bead-based flow cytometry, Bim-Bfl-1 binding inhibition
Bcl-2 Bim block: human Bim-Bcl-2 interaction inhibition; Bead-based flow cytometry, Bim peptide-Bcl-2 binding; inhibition, % at 10 µM; actives 0.06% (n = 190,000); AID 950; in the data active means inhibition above about 40%
Wee1 stabilizer: human Wee1 degradation inhibition, primary screen | reporter increase, % at 5 µM | actives 1.2% (n = 220,000) | HeLa Luc-Wee1K328M stability, luciferase luminescence; 100% = proteasome inhibitor MG132 effect | P30291;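 active means activation above the mean of all tested compounds plus 3 SD, set per screening run, cut at about 8.8% in these data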;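 further: cells exposed to compound for 20 h before luminescence read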
Bim-Bcl-W: disrupts Bim peptide binding to human Bcl-W; Q92843; AID 952; inhibition, % at 10 µM; bead-based flow cytometry; actives 0.02% (n = 190,000);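 further: higher means less fluorescent Bim peptide bound to Bcl-W beads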
Bim-Bcl-XL: inhibitors of Bim-Bcl-XL interaction, human. Q07817. actives 0.04% (n = 190,000). inhibition, % at 10 µM. Bim peptide-Bcl-XL binding, bead flow cytometry, fluorescence
Target sequence (Q07817 whole entry, looked up): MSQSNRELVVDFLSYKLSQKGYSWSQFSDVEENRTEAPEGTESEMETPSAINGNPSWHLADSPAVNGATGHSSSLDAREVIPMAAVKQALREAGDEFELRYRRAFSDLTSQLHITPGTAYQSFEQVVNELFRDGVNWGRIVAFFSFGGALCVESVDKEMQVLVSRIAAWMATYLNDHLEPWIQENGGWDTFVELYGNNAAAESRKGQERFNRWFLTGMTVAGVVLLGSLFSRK
Numbers stand for hits; 0 = inactive; - = not tested or not shown. A selection: hits, their analogues and other compounds. The true share with any hit is near 1.4%. Unless noted, no stated cut-off is given here; in the data, active means inhibition above about 40%.

SMILES	Bim-Bcl-B	Bfl-1 Bim block	Bcl-2 Bim block	Wee1 stabilizer	Bim-Bcl-W	Bim-Bcl-XL
CCOC(=O)c1cccc(COC(=O)c2cccc(-c3nnc(-c4ccccc4)o3)c2)c1	0	0	0	9.7	0	0
Cc1ccccc1OCc1nc(-c2ccccc2)no1	0	0	0	11.3	0	0
CO/C(N)=C(\C#N)N=Cc1ccccc1Cl	0	0	0	0	0	0
CCN1CCCc2cc(CN(CCN3CCOCC3)C(=S)Nc3ccc(OC)c(Cl)c3)ccc21	0	0	0	10	0	0
CCn1c2ccccc2c2cc(NC(=O)CSc3nccc(=O)[nH]3)ccc21	0	0	0	0	0	0
Cc1cc(C(=O)CN2C(=O)C(=O)N(Cc3ccccc3)C2=O)c(C)n1-c1ccc2c(c1)OCCO2	0	0	0	0	0	0
CC1CCN(CC(=O)NC(=O)NCc2ccccc2)CC1	0	0	0	0	0	0
CN1C(=O)C(N=Nc2ccccc2C(=O)O)N(C)C1=S (stereo not drawn)	0	0	0	0	0	0
COC(=O)c1cnc(N2CCOCC2)nc1C(F)(F)F	-	-	-	10.3	-	-
CCOC(=O)CSc1n[nH]c(NC(=O)CC)n1	0	0	0	10.2	0	0
O=C(NCCCN1CCCC1=O)c1cc(-c2ccc3c(c2)OCO3)nc2ccccc12	0	0	0	0	0	0
O=C(COC(=O)CCN1C(=O)c2cccc([N+](=O)[O-])c2C1=O)NC1CCS(=O)(=O)C1 (stereo not drawn)	0	0	0	0	0	0
CCOC(=O)c1c(NC(C)=O)sc2c1C1CCN2CC1	-	-	-	0	-	-
CC1=C(C)C(=O)N(c2ccccn2)C1=O	0	0	0	0	0	0
CCOC(=O)C1(CCc2ccccc2)CCN(C(=O)c2cccc(C)n2)CC1	0	0	0	10.7	0	0
O=C(/C=C/c1ccco1)c1ccc(O)cc1	0	0	0	0	0	0
O=C(c1ccccc1)c1ccc2nc(-c3ccco3)c(-c3ccco3)nc2c1	0	47.0	0	0	0	0
COC(=O)c1[nH]c2ccccc2c1NC(=O)c1ccccc1[N+](=O)[O-]	44	0	0	0	0	0
COc1ccc(-c2csc(NC(=O)CN3C(=O)CCC3=O)n2)cc1OC	0	0	0	11	0	0
C=CCNC(=O)COc1c(C)ccc(C)c1C	0	0	0	0	0	0
O=C(COC(=O)Cc1ccccc1F)Nc1cc(S(=O)(=O)N2CCOCC2)ccc1N1CCCC1	0	0	0	0	0	0
O=C1C=CC(=O)N1c1ccc(Sc2ccc([N+](=O)[O-])cc2)cc1	-	-	-	16	-	-
CSc1nc2n(n1)C(C)C1=C(CCCC1=O)N2 (stereo not drawn)	0	0	0	9.2	0	0
N#Cc1c(Cl)nc2c(c1C#N)CCCC2	-	-	-	0	-	-
CCN(CC)c1ccc(-c2n[nH]c(=S)n2-c2ccccc2)cc1	0	0	0	0	0	0
SMILES	Bim-Bcl-B	Bfl-1 Bim block	Bcl-2 Bim block	Wee1 stabilizer	Bim-Bcl-W	Bim-Bcl-XL
Fc1ccccc1CSc1nc2ncccc2[nH]1	0	0	0	10	0	0
S=C(Nc1ccc2c(c1)OCO2)N1CCN(Cc2ccco2)CC1	0	0	0	0	0	0
Cc1cc(C)nc(N/N=C/c2cc(Br)ccc2O)n1	-	-	-	0	-	-
C=CCNC(=O)c1c(Cl)cnn1-c1ccc(C)cc1	0	0	0	9.2	0	0
CC(C)CCN1C(=O)c2ccc(C(=O)NCC3CCCO3)cc2C1=O (stereo not drawn)	0	0	0	9.6	0	0
O=C(NCCNc1ccc([N+](=O)[O-])cc1)c1cccc(Br)c1	0	0	0	9.4	0	0
COc1cc(-c2nc(N)n[nH]2)cc(OC)c1OC	0	0	0	9.6	0	0
Nc1nc(COc2ccc3ccccc3c2)cs1	0	0	0	9.0	0	0
CCOc1ccc(NC(=S)N2CCc3cc(OC)c(OC)cc3C2COc2ccc3c(C)cc(=O)oc3c2)cc1 (stereo not drawn)	0	0	0	0	0	0
CN(C)c1ccc(/C=C2/SC(=O)N(CCN=C3NS(=O)(=O)c4ccccc43)C2=O)cc1	92	48	91	0	71	50
Cc1nn(-c2ccccn2)c2c1C(=O)C(Br)CC2 (stereo not drawn)	0	59.0	0	0	0	0
COc1ccc(-c2csc(NC(=O)CN3C(=O)CCC3=O)n2)cc1	0	0	0	0	0	0
Cc1cnnn1-c1ccc(C(=O)CCl)cc1	0	60.0	0	0	60.0	0
Cc1cccc(NC(=O)c2ccc(COc3cccc4ccccc34)o2)n1	0	0	0	0	0	0
NC(=O)COc1ccc(-n2cnnn2)cc1	0	0	0	0	0	0
Cc1ccnc(N(C(=O)Nc2ccccc2)C2=NCC(C)(C)S2)c1	-	-	-	9.7	-	-
CC(C)c1ccccc1NS(C)(=O)=O	0	0	0	16.0	0	0
COc1cccc(CC2(CO)CCCN(Cc3cc4ccccc4[nH]3)C2)c1 (stereo not drawn)	0	0	0	0	0	0
O=C(CCCN1C(=O)c2ccccc2C1=O)Nc1ccc2c(c1)OCCO2	0	0	0	0	0	0
Cc1cc(C)n2c(Nc3ccc4c(c3)OCCO4)c(-c3ccco3)nc2n1	0	0	0	0	0	0
O=C(N/N=C/c1ccco1)c1ccncc1	0	0	0	15	0	0
O=C(Cn1c(NCCO)nc2ccccc21)N1CCN(Cc2ccccc2)CC1	0	0	0	0	0	0
COc1ccc(-c2nc(C#N)c(NCCc3ccccc3)o2)cc1	0	0	0	0	0	0
COc1ccc(/C=C/C2=Nc3ccccc3NC(C)(C)C2)cc1OC	-	-	-	0	-	-
COc1ccc(-n2c(Cc3cccn3C)nnc2SCC(=O)N2CCOCC2)cc1	0	0	0	13.1	0	0
SMILES	Bim-Bcl-B	Bfl-1 Bim block	Bcl-2 Bim block	Wee1 stabilizer	Bim-Bcl-W	Bim-Bcl-XL
Cc1cccc(NC(=S)N2CCn3cccc3C2c2cccnc2)c1 (stereo not drawn)	41	0	0	0	0	0
COc1cccc(-c2nc(-c3ccccn3)no2)c1OC	0	0	0	0	0	0
CCc1nnc(SCC(=O)Nc2ccccc2Cl)nc1CC	0	0	0	0	0	0
Cc1ccnc(NC(=O)Nc2ccc(Br)cc2Cl)c1	0	0	0	9.5	0	0
COCCCNC(=S)Nc1cccc2ncccc12	0	0	0	9.2	0	0
CN(/C=C/c1c([N+](=O)[O-])c(=O)n(C)c(=O)n1C)c1ccccc1	0	0	0	9.4	0	0
COC(=O)c1ccc(COC(=O)CNS(=O)(=O)c2ccc(C)cc2)cc1	0	0	0	0	0	0
CCN1C(=O)CC(N2CCN(c3ccc(C(=O)c4ccccc4)cc3)CC2)C1=O (stereo not drawn)	0	0	0	0	0	0

Screening results (PubChem)
